# Source: PubChem BioAssay (EPA / NIEHS)
# Results filed as inconclusive are left out. Calls of active or inactive are those of the source. Rule for the calls, unless noted: active = hit-call score of the fitted dose curve at least 0.9, where 1 is the maximum; inconclusive = response in the unintended direction; inactive = score below 0.9.
# Legend:
# [1] = target: Thyroid hormone receptor alpha (Rattus norvegicus) + Thyroid hormone receptor beta (Rattus norvegicus) (UniProt P18113+P63059); experiment: TOX21_TR_LUC_GH3_Antagonist_Followup: Tox21 GH3 Thyroid Hormone Receptor Antagonism Luciferase Follow-Up Assay (AID 2283942)
# Summary of the method: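 Luminescence read-out (ONE-Glo, 30 min at room temperature) in GH3 reporter cells challenged with 1.0 nM T3 final. Compounds ran at 92 uM to 5nM over 15 concentrations for 24 h; DMSO served as negative control and baseline.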
# [2] = target: THRA (gene 7067) (UniProt P10827); experiment: TOX21_TRA_COA_Antagonist_Followup_ratio: Tox21 Thyroid Hormone Receptor alpha Antagonism through Coactivator Recruitment Follow-Up Assay, Ratio (AID 2283953)
# Sequence of THRA (gene 7067) (P10827 whole entry, looked up, the tested form may be a part): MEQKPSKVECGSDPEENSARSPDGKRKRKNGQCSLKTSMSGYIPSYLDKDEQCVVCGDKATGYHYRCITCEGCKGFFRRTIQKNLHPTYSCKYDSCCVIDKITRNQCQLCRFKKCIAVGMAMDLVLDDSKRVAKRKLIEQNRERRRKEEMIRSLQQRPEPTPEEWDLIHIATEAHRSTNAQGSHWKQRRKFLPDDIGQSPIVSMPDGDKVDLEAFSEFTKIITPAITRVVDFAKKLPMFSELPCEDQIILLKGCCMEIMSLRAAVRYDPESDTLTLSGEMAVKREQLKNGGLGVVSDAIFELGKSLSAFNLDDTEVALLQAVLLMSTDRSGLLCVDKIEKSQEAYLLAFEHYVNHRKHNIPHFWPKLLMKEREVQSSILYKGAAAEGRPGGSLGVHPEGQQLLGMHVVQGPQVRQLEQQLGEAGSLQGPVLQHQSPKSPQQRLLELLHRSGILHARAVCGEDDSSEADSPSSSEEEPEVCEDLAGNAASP
# Summary of the method: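 GST-TRα LBD 2.5 nM, BSA 0.10%, + cpd; then FITC-SRC-2 peptide 200 nM + Tb-anti-GST Ab 2 nM. TR-FRET ratio 520/495 nm. Norm: DMSO = 0%, T3 = 100%.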
# [3] = target: THRB (gene 7068) (UniProt P10828); experiment: TOX21_TRB_BLA_Antagonist_Followup_ratio: Tox21 Thyroid Hormone Receptor beta Antagonism Beta-lactamase (BLA) Follow-Up Assay, Ratio (AID 2283958)
# Sequence of THRB (gene 7068) (P10828 whole entry, looked up, the tested form may be a part): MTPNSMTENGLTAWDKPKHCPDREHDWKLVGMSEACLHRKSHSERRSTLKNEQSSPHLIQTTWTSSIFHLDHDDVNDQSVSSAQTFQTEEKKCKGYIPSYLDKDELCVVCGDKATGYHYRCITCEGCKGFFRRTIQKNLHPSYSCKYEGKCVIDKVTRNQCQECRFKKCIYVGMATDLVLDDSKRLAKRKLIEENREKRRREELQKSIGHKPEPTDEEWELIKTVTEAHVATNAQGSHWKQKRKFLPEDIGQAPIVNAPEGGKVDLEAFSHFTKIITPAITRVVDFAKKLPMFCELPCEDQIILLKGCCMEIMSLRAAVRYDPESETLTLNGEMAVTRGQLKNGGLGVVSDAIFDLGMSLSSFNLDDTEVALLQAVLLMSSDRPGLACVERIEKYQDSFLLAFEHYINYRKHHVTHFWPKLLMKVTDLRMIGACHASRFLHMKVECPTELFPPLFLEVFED
# Summary of the method: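 Beta-lactamase reporter ratio (460/530 nm, CCF4-AM substrate, 2 h room temperature) was read in TRb-bla HEK293T cells after 18 h compound treatment (11 concentrations, triplicate) at 37C in 2% charcoal-stripped FBS medium. Loss of signal fitted against DMSO.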
# [4] = TOX21_TRB_BLA_Antagonist_Followup_viability: Viability Assessment in the Tox21 Thyroid Hormone Receptor beta Antagonism Beta-lactamase (BLA) Follow-Up Assay (AID 2283961)
# Summary of the method: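 ATP-based CellTiter-Glo luminescence (30 min, room temperature) run in the same wells as the TRβ-bla readout. Cells: GeneBLAzer HEK293T expressing GAL4-TRβ LBD, exposed 18 h at 37C to compounds at 11 concentrations in triplicate, stripped-serum medium.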
# [5] = target: THRB (gene 7068) (UniProt P10828); experiment: TOX21_TRB_COA_Antagonist_Followup_ratio: Tox21 Thyroid Hormone Receptor beta Antagonism through Coactivator Recruitment Follow-Up Assay, Ratio (AID 2283967)
# Summary of the method: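 GST-TRb LBD 5.0 nM + 0.10% BSA, compound added; fluorescein-SRC-2 peptide 200 nM, Tb-anti-GST Ab 2 nM. TR-FRET, ex 340 / em 520:495 ratio. Norm: DMSO 0%, T3 100%.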
# [6] = CEETOX_H295R_PROG_noMTC: CeeTox H295R High-throughput Steroidogenesis Assay for Progesterone (PROG), maximum tolerated concentration (MTC) filtered results only (AID 2283920; active = hit-call score of the fitted dose curve at least 0.9, where 1 is the maximum; inactive = score below 0.9); settings: actives raise or lower the signal
# Summary of the method: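 Readout: medium progesterone by MTBE extraction, reverse-phase C18 HPLC, ESI-positive MS/MS. Human H295R cells, 10 uM forskolin pretreatment 48 h, chemical 48 h in 0.1% DMSO. Gain or loss fitted against DMSO baseline.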
# [7] = target: THRA (gene 7067) (UniProt P10827); experiment: TOX21_TRA_COA_Agonist_Followup_ratio: Tox21 Thyroid Hormone Receptor alpha Agonism through Coactivator Recruitment Follow-Up Assay, Ratio (AID 2283948; active = hit-call score of the fitted dose curve at least 0.9, where 1 is the maximum; inactive = score below 0.9)
# Summary of the method: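 Cell-free TR-FRET coactivator recruitment: GST-tagged TRα LBD (2.5 nM) with 0.10% BSA was incubated with compound, then fluorescein-SRC-2 peptide (200 nM) and Tb-anti-GST antibody (2 nM) added. 520:495 nm ratio normalized to DMSO (0%) and T3 (100%).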
# [8] = target: THRB (gene 7068) (UniProt P10828); experiment: TOX21_TRB_BLA_Agonist_Followup_ratio: Tox21 Thyroid Hormone Receptor beta Agonism Beta-lactamase (BLA) Follow-Up Assay, Ratio (AID 2283954)
# Summary of the method: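 Agonist mode: compounds (11-point, triplicate) incubated 18 h with HEK293T cells carrying GAL4-DBD/human TRβ-LBD and UAS-β-lactamase. Blue/green (460/530 nm) FRET ratio read after 2 h CCF4-AM loading; CellTiter-Glo viability run in the same plates.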
# [9] = target: THRB (gene 7068) (UniProt P10828); experiment: TOX21_TRB_COA_Agonist_Followup_ratio: Tox21 Thyroid Hormone Receptor beta Agonism through Coactivator Recruitment Follow-Up Assay, Ratio (AID 2283963; active = hit-call score of the fitted dose curve at least 0.9, where 1 is the maximum; inactive = score below 0.9)
# Summary of the method: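 Cell-free TR-FRET coactivator recruitment: GST-tagged TRβ LBD (5.0 nM) with 0.10% BSA incubated with compound, then fluorescein-SRC-2 peptide (200 nM) and Tb-anti-GST antibody (2 nM) added. 520:495 nm ratio normalized to DMSO (0%) and T3 (100%).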
# [10] = target: Retinoic acid receptor RXR-alpha (Homo sapiens) (UniProt P19793); experiment: TOX21_TR_RXR_BLA_Agonist_Followup_ratio: Tox21 Thyroid Hormone Receptor beta Retinoid X Receptor alpha (RXRa) Agonism Beta-lactamase (BLA) Follow-Up Assay, Ratio (AID 2283968)
# Sequence of Retinoic acid receptor RXR-alpha (Homo sapiens) (P19793 whole entry, looked up): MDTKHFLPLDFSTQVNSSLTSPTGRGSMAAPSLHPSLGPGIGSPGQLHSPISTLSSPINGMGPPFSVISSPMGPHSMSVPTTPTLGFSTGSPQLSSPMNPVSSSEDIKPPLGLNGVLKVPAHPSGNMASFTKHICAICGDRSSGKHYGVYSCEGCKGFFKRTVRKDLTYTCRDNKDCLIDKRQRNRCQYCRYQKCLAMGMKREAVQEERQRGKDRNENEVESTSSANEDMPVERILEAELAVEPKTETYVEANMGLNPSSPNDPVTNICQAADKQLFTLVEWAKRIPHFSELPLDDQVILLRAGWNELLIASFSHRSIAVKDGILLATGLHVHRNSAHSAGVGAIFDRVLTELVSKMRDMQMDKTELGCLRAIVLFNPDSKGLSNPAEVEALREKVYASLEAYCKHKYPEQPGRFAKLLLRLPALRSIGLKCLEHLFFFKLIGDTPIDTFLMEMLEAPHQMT
# Summary of the method: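 Agonist mode: compounds given to RXRa-bla HEK293T cells at 11 concentrations, triplicate, 16 h at 37C/5% CO2. Readout is the 460:530 nm blue/green ratio after 2 h substrate loading at room temperature; DMSO baseline, 9-cis retinoic acid control.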
# [11] = CEETOX_H295R_TESTO_noMTC: CeeTox H295R High-throughput Steroidogenesis Assay for Testosterone (TESTO), maximum tolerated concentration (MTC) filtered results only (AID 2283924; active = hit-call score of the fitted dose curve at least 0.9, where 1 is the maximum; inactive = score below 0.9); settings: actives raise or lower the signal
# Summary of the method: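 Medium testosterone, measured by HPLC-MS/MS after liquid-liquid extraction, was fitted in both directions relative to DMSO without MTC filtering. Adrenal H295R cells received 48 h chemical exposure (0.1% DMSO final) after 48 h forskolin (10 uM) prestimulation; viability by MTT.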
# [12] = CEETOX_H295R_ESTRADIOL_noMTC: CeeTox H295R High-throughput Steroidogenesis Assay for Estradiol, maximum tolerated concentration (MTC) filtered results only (AID 2283919; active = hit-call score of the fitted dose curve at least 0.9, where 1 is the maximum; inactive = score below 0.9); settings: actives raise or lower the signal
# Summary of the method: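 Readout: dansyl-derivatized estradiol quantified by LC-MS/MS in medium from H295R cells dosed 48 h (0.1% DMSO) following 48 h forskolin (10 uM) prestimulation. Gain or loss of signal fitted against DMSO; no MTC filtering applied.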
# [13] = CEETOX_H295R_ESTRONE_noMTC: CeeTox H295R High-throughput Steroidogenesis Assay for Estrone, maximum tolerated concentration (MTC) filtered results only (AID 2283921; active = hit-call score of the fitted dose curve at least 0.9, where 1 is the maximum; inactive = score below 0.9); settings: actives raise or lower the signal
# Summary of the method: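 Estrone in spent medium, quantified by tandem MS following dansyl chloride derivatization, after 48 h chemical exposure (0.1% DMSO) of forskolin-prestimulated (10 uM, 48 h) H295R cells; concentrations not MTC-filtered, bidirectional fit against DMSO.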
# [14] = target: PGR (gene 5241) (UniProt P06401); experiment: TOX21_PR_BLA_Followup_Antagonist_ratio: Tox21 HEK293 Progesterone Receptor (PR) Antagonism Beta-lactamase Follow-Up Assay, Ratio (AID 2283934);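 note: PR-UAS-bla HEK293T cells stimulated with 1 nM R5020 agonist for 16 hr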
# Sequence of PGR (gene 5241) (P06401 whole entry, looked up): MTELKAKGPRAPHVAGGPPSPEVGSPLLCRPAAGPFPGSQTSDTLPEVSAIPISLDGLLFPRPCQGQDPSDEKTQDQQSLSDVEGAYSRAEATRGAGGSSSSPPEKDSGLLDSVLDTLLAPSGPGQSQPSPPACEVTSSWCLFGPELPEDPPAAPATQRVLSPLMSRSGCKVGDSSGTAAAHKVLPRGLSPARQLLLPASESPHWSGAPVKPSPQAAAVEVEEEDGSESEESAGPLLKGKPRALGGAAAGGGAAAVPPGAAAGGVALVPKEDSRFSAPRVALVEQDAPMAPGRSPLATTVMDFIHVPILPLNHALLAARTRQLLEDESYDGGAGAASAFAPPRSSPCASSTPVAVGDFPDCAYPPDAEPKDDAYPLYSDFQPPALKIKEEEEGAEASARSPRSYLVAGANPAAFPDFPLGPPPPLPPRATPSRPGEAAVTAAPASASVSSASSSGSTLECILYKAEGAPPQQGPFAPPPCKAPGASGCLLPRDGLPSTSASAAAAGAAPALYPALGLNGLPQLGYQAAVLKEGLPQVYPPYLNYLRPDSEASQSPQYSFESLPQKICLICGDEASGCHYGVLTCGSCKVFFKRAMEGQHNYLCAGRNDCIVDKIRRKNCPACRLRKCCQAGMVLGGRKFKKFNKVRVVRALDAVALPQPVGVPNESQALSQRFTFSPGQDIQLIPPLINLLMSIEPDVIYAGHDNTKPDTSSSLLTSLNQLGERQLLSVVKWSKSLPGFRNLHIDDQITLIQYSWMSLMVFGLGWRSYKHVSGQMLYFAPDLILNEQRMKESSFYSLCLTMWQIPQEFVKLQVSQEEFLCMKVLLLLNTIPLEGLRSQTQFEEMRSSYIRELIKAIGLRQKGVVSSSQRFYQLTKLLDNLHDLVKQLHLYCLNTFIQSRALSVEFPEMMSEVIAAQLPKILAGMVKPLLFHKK
# Summary of the method: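 Readout is the blue/green (ch2/ch1) substrate cleavage ratio after 2 hours at room temperature, following 16 hr co-treatment of PR-bla HEK293T cells with compound and 1nM promegestone. Multiplexed CellTiter-Glo viability flags cytotoxicity; DMSO baseline.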
# [15] = TOX21_PR_BLA_Followup_Agonist_viability: Viability Assessment in the Tox21 HEK293 Progesterone Receptor (PR) Agonism Beta-lactamase Follow-Up Assay (AID 2283935);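 note: signal loss means lower viability so actives are cytotoxic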
# Summary of the method: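 Run multiplexed with the beta-lactamase FRET read, this endpoint measures ATP by CellTiter-Glo luminescence (30 min, room temperature). PR-UAS-bla HEK293T cells received compound 6 hr after plating and were then incubated 16 hr at 37C in 2% stripped serum.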
# [16] = TOX21_PR_BLA_Followup_Antagonist_viability: Viability Assessment in the Tox21 HEK293 Progesterone Receptor (PR) Antagonism Beta-lactamase Follow-Up Assay (AID 2283936);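 note: cells exposed to compound with R5020 agonist for 16 h; hits lower the luminescence signal meaning cytotoxicity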
# Summary of the method: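 PR-UAS-bla HEK293T cells in medium with 2% charcoal-stripped FBS were treated with compounds plus R5020 for 16 hr at 37C. After the beta-lactamase read, CellTiter-Glo was added to the same wells and luminescence read after 30 min at room temperature.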
# [17] = target: PGR (gene 5241) (UniProt P06401); experiment: TOX21_PR_LUC_Followup_Antagonist: Tox21 HEK293 Progesterone Receptor (PR) Antagonism Luciferase Follow-Up Assay (AID 2283938);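 note: curve fitted upward as signal gain over DMSO baseline despite antagonist label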
# Summary of the method: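 Luminescence from ONE-Glo was measured 30 min after reagent addition, following 16 h exposure of HEK293-PR-A-luc cells (3,000/well, plated 5 h earlier) to DMSO-dissolved compounds at 37C; DMSO served as baseline.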
# [18] = TOX21_PR_LUC_Followup_Agonist_viability: Viability Assessment in the Tox21 HEK293 Progesterone Receptor (PR) Agonism Luciferase Follow-Up Assay (AID 2283941);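 note: loss of signal means cytotoxicity so actives lower viability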
# Summary of the method: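 Cytotoxicity counter-readout in the PR-A luciferase reporter line HEK293, with 16 h compound exposure at 37C after cells were cultured in charcoal-stripped serum. Cellular ATP quantified by CellTiter-Glo luminescence.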
# [19] = TOX21_PR_LUC_Followup_Antagonist_viability: Viability Assessment in the Tox21 HEK293 Progesterone Receptor (PR) Antagonism Luciferase Follow-Up Assay (AID 2283940)
# Summary of the method: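 Viability counter-readout: cellular ATP measured by luciferase luminescence after 16 h compound exposure at 37C of HEK293-PR-A-luc cells, which had been cultured in charcoal-stripped serum and seeded 5 h beforehand.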
# [20] = TOX21_TR_RXR_BLA_Agonist_Followup_viability: Viability Assessment in the Tox21 Thyroid Hormone Receptor beta Retinoid X Receptor alpha (RXRa) Agonism Beta-lactamase (BLA) Follow-Up Assay (AID 2283970)
# Summary of the method: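 CellTiter-Glo ATP luciferase read-out of cell viability, multiplexed with the beta-lactamase reporter run. RXRa-bla HEK293T cells in charcoal-stripped serum medium were exposed 16 h at 37C; data fitted both directions relative to DMSO.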
structure (smiles),measurement,setting,value
COc1cc(C(=O)NC2CCN(C)CC2)ccc1Nc1ncc2c(n1)N(C1CCCC1)CC(F)(F)C(=O)N2C,AC50,[1],16.4 µM (active)
same,outcome,[2],inactive
same,AC50,[3],3.69 µM (active)
same,AC50,[4],46.7 µM (active)
same,outcome,[5],inactive
CCCCCCCCOc1ccc(C(=O)c2ccccc2)c(O)c1,AC50,[6],30.1 µM (active)
CC/C(=C(/CC)c1ccc(O)cc1)c1ccc(O)cc1,outcome,[6],inactive
O=C1O[C@H]([C@@H](O)CO)C(O)=C1O,outcome,[7],inactive
same,outcome,[8],inactive
same,outcome,[9],inactive
same,outcome,[10],inactive
O=C(O)c1ccccc1C(=O)OCc1ccccc1,outcome,[6],inactive
same,outcome,[11],inactive
CC(C)(O)c1ccc(CNC(=O)c2cccnc2Oc2ccc3nonc3c2)cc1,AC50,[12],0.0671 µM (active)
same,outcome,[6],inactive
same,AC50,[13],0.0407 µM (active)
Cc1ccc2oc(CN(Cc3ccccc3)C(=O)Nc3c(F)cc(F)cc3F)c(-c3ccc(Cl)cc3)c2c1,AC50,[14],1.95 µM (active)
same,outcome,[15],inactive
same,outcome,[16],inactive
same,AC50,[17],1.09 µM (active)
same,outcome,[18],inactive
O=C(O)Cc1cc(I)c(Oc2ccc(O)c(I)c2)c(I)c1,AC50,[14],21.5 µM (active)
same,outcome,[15],inactive
same,outcome,[19],inactive
same,outcome,[18],inactive
same,outcome,[20],inactive
CCCCCc1ccc(N)cc1,outcome,[12],inactive
same,AC50,[6],13.9 µM (active)
same,outcome,[13],inactive
C[C@]12CC[C@@H]3c4ccc(O)cc4CC[C@H]3[C@@H]1CCC2=O,AC50,[14],1.42 µM (active)
same,outcome,[15],inactive
same,outcome,[16],inactive
same,outcome,[19],inactive
same,outcome,[18],inactive
c1ccc(C[n+]2cccc3ccccc32)cc1,outcome,[12],inactive
same,outcome,[6],inactive
same,outcome,[13],inactive
